Reference: the antibiotic and cytotoxicity screens of Wong et al. (2023)
Out of some 39,000 compounds screened, about 3,300 (8.5%) were called active. The sample holds actives, similar compounds and a random draw of the others, so the mix is not that of the screen.

System: HepG2
Assay: cytotoxicity call (relative viability < 0.9)
Settings: 10 µM

| Structure (SMILES) | cytotoxicity call |
| --- | --- |
| O=C(NC1CC1)[C@@H]1c2ccccc2C(=O)N(Cc2cc(C(F)(F)F)cc(C(F)(F)F)c2)[C@H]1c1ccc(CO)cc1 | inactive |
| CCCN(C)C[C@@H]1OCCCC[C@H](C)Oc2ccc(NC(=O)Nc3ccc(F)cc3)cc2C(=O)N([C@H](C)CO)C[C@@H]1C | inactive |
| CC(C)NC(=O)N(C)C[C@H]1Oc2ccc(NC(=O)Cc3ccccc3)cc2C(=O)N([C@H](C)CO)C[C@H]1C | inactive |
| C[C@@H]1CCCCO[C@H](CN(C)Cc2ccc(C(F)(F)F)cc2)[C@@H](C)CN([C@@H](C)CO)C(=O)c2cc(NS(=O)(=O)c3cccs3)ccc2O1 | inactive |
| C[C@H]1CCCCO[C@H](CN(C)S(=O)(=O)c2cccs2)[C@@H](C)CN([C@@H](C)CO)C(=O)c2cc(NS(=O)(=O)c3cn(C)cn3)ccc2O1 | inactive |
| O=C(C[C@H]1C[C@H]2c3cc(NC(=O)c4ccc5c(c4)OCO5)ccc3O[C@H]2[C@H](CO)O1)NCc1cccnc1 | inactive |
| C[C@@H]1CCCCO[C@@H](CN(C)Cc2ccc3c(c2)OCO3)[C@H](C)CN([C@H](C)CO)C(=O)c2cc(NS(=O)(=O)c3ccccc3)ccc2O1 | active |
| Cc1cccnc1[C@@H](NC(=O)C1CCN(Cc2ccc(Oc3ccccc3)cc2)CC1)c1ccc(F)cc1 | inactive |
| C[C@@H]1CCCCO[C@H](CN(C)C(=O)Nc2ccc(C(F)(F)F)cc2)[C@@H](C)CN([C@H](C)CO)C(=O)c2cc(NC(=O)CCC(F)(F)F)ccc2O1 | inactive |
| CC(C)CC#Cc1ccc2c(c1)O[C@@H](CN(C)C(=O)C1CCOCC1)[C@H](C)CN([C@H](C)CO)S2(=O)=O | inactive |
| CC(C)NC(=O)N(C)C[C@@H]1OCCCC[C@@H](C)Oc2ccc(NC(=O)Nc3cccc4ccccc34)cc2C(=O)N([C@H](C)CO)C[C@@H]1C | inactive |
| C[C@@H]1CN([C@H](C)CO)C(=O)c2cccc(NS(=O)(=O)c3cn(C)cn3)c2O[C@H]1CN(C)S(=O)(=O)c1ccc(Cl)cc1 | inactive |
| CCCCC(=O)c1ccc(O)cc1 | inactive |
| COc1ccc(NC(=O)Nc2cccc3c2O[C@@H](CN(C)C(=O)Nc2ccc(C(F)(F)F)cc2)[C@H](C)CN([C@@H](C)CO)C3=O)cc1 | inactive |
| C[C@H](CO)N1C[C@H](C)[C@@H](CN(C)S(C)(=O)=O)Oc2cc(C#Cc3ccc(F)cc3)ccc2S1(=O)=O | inactive |
| C[C@H]1CN([C@@H](C)CO)C(=O)c2cc(C3=CCCC3)cnc2O[C@H]1CN(C)C(=O)c1ccc2c(c1)OCO2 | active |
| COCCNC(=O)C[C@H]1C[C@@H]2c3cc(NS(C)(=O)=O)ccc3O[C@@H]2[C@@H](CO)O1 | inactive |
| CN1N=C(N)c2cn([C@@H]3O[C@H](COP(=O)(O)O)[C@@H](O)[C@H]3O)c3ncnc1c23 | inactive |
| C[C@@H]1CN([C@@H](C)CO)C(=O)c2cc(NC(=O)Cc3ccccc3)ccc2O[C@@H]1CN(C)Cc1ccc(C(=O)Nc2ccccc2N)cc1 | inactive |
